Sampled rows, rich in hits. Any-hit rate of the full collection: about 7.9%.
HCV inh – inhibitors of hepatitis C virus infection; Potency, µM (top dose mostly 41.8 µM), without a hit: top-dose activity change, negative = inhibition, most hits filed as inhibitors; Huh7.5.1 HCVcc-Cre infection, luciferase reporter, 44 h; 3.4% of 340,000 active; active = well fitted inhibition curve with a large enough effect; inconclusive = small, poorly fitted or top-dose-only effect, or another doubt; inactive = no such curve, though single readings can be large or run the other way; note: potency is the fitted concentration of half-maximal effect
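Cells seeded at 1,000/well and cultured 4 h, then compounds added followed by HCVcc-Cre virus (~0.5 moi). After 44 h further culture, luciferase substrate was added, plates held 15 min at room temperature, and luminescence read for 15 sec.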
LASV entry inh – blocks Lassa virus binding to or entry into cells; Lassa virus pseudotype entry inhibition, cell reporter; Potency, µM (highest dose often 37.9 µM), for inactives: top-dose activity change, negative = inhibition, most hits filed as inhibitors; 1.2% of 300,000 active; calls by dose curve; tested in HEK293 cells; note: potency is the fitted concentration of half-maximal effect; nearly all actives have a fitted effect of over 50% in size
MARV entry inh – inhibitors of Marburg virus binding or cell entry; Marburg virus pseudotyped entry inhibition, cell reporter; Potency, µM (series often up to 37.8 µM), without a hit: top-dose activity change, negative = inhibition, most hits filed as inhibitors; 1.8% of 300,000 active; calls by dose curve; tested in HEK293 cells; note: potency is the fitted concentration of half-maximal effect
FMDV antiviral – foot and mouth disease virus antiviral activity | FMDV antiviral cell-based qHTS | Potency, µM (highest dose often 57.9 µM), for the others: top-dose activity change, negative = inhibition, actives largely listed as inhibitors | 1.2% of 410,000 active; calls by dose curve; tested in HEK293T cells; note: read-out not given here; potency is the fitted concentration of half-maximal effect; nearly all actives have a fitted effect of over 45% in size
HCMV antiviral – human cytomegalovirus inhibition; HFF cells, HCMV-luciferase reporter, 72 h; hits give low values; activity change, negative = inhibition, % at 57.5 µM; 4.5% of 410,000 active; AID 1259415; in the data active = activity change below about -60%; inconclusive = no clear call, values can overlap the other calls; inactive = above about -39%
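Screen run at 2 compound doses on HFFs infected with reporter HCMV, MOI 1 PFU/cell. Luciferase activity from cell lysates at 72 h post infection gave inhibition relative to buffer-only and Salinomycin wells.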
Numbers without * were called inactive; u = inconclusive; x = no result shown; [ ] = dose if it differs, or a comment. % is set by controls: 0 for no effect and ±100 for the full control effect.

SMILES	HCV inh	LASV entry inh	MARV entry inh	FMDV antiviral	HCMV antiviral
CC(=O)c1ccc(C(=O)N(Cc2cccnc2)c2nc3c(C)c(C)ccc3s2)cc1	x	13µM*	x	-12%	0
CCOC(=O)C1(Cc2ccc(OC)cc2)CCN(C(=O)CCN2CCCC2=O)CC1	-3%	x	x	31%	-76*
CCc1cc(=O)oc2c(C)c(OC(C)C(=O)N3CCC[C@@H]3C(=O)O)ccc12 (some centres undefined)	-3%	x	x	-5%	4
N#CC1(NC(=O)COC(=O)c2ccccc2SCC(=O)N2CCCC2)CCCCC1	x	18%	-1%	-2%	-5
Cc1cc(/N=C/C=C2\N(C)c3ccccc3C2(C)C)n(CCC#N)n1	11µM*	-78%	u	x	u
CC(C)Oc1cc(C(=O)N2CCC(N3CCCCC3)CC2)ccc1Nc1nnc(Cl)c(Nc2ccccc2S(C)(=O)=O)n1	-20%	x	x	-10%	x
COc1cc2c(cc1NC(=O)c1cccc(Br)c1)CCCC2	7.1µM*	-20%	-20%	-7%	-34
Cc1ccc(C(=O)N2CCN(c3ccc(NC(=O)COc4ccccc4C)cc3)CC2)cc1	11µM*	u	u	14µM*	u
Cc1oc(-c2ccc(Cl)cc2)nc1CS(=O)CC(=O)NCCCN(C)C1CCCCC1 (centres undefined)	10µM*	10%	u	u	-70*
Cc1ccc2cc(CN(CCN(C)C)C(=S)Nc3ccccc3)c(=O)[nH]c2c1C	10µM*	u	u	-1%	-6
C/C(=N\NC(=O)c1c(C)nc2ccccn12)c1ccc(O)cc1O	6.3µM*	-26%[46.1 µM]	-27%[46.1 µM]	3%	-82*
Cc1cccc(N2CCN(C(=O)C3CCN(S(=O)(=O)c4cccs4)CC3)CC2)c1C	x	u	6%[46.1 µM]	20%	20
CCCN(C(=O)c1cc2c(s1)-c1ccccc1SC2)c1ccccc1F	x	u	-5%[46.1 µM]	-19%	-68*
Cc1cc(C)cc(NC(=O)C2CCCN2/C=C/C(=O)C(F)(F)F)c1 (centres undefined)	5%	-2%	0%	-7%	-20
COc1ccc(/C=C/C(=O)C23CC4CC(CC(C4)C2)C3)cc1CN1CCOCC1	u	u	u	u	-82*
CC(=O)N(c1cccc(Cl)c1)c1nc(C)cc(C)c1C#N	10%	x	x	1%	26
O=C(NCc1ccccc1)c1ccc(CSc2nc3cccnc3n2Cc2cccc(F)c2)cc1	x	u	x	0%	-67*
Cc1ccc2[nH]c(=O)c(CN(CCCN(C)C)C(=O)Nc3ccc(Cl)cc3)cc2c1	10µM*	u	u	-14%	0
CC(O)(COc1ccccc1)c1ccc2c(c1)CN(Cc1cccnc1)CCO2 (centres undefined)	x	x	x	-19%	x
O=C(NC1CCCC1)c1ccc(CSc2nc3cccnc3n2Cc2cccc(F)c2)cc1	x	-26%[46.1 µM]	x	u	-11
Cc1nc2c(-c3ccccc3)c(C)nn2c(SCC(N)=O)c1Cc1ccccc1	u	x	x	u	-10
CC1Cc2cc(-c3csc(NC(=O)Cc4ccccc4)n3)ccc2N1S(C)(=O)=O (centres undefined)	0.71µM*	u	10µM*	x	-98*
COCc1c(C(=O)N2CCN(C3CCCC3)CC2)cnn1-c1ncc2c(n1)-c1ccccc1CCC2	x	x	x	-8%	x
CCN1/C(=C/C=C/C2=[N+](CC)c3ccccc3C2(C)C)C(C)(C)c2ccccc21	x	x	x	3.5µM*	-99*
CC(=O)Nc1ccc(-c2ccnc3c2CC(C(=O)NCc2ccco2)O3)cc1 (centres undefined)	x	x	x	-14%	-70*
SMILES	HCV inh	LASV entry inh	MARV entry inh	FMDV antiviral	HCMV antiviral
CSc1ccccc1OCc1cc(C(=O)N[C@H]2CCCCNC2=O)no1	2%	u	21%	-1%	79
CC(C)CNc1ncnc2c1ncn2[C@H]1CN(Cc2ccncc2)C[C@@H](CO)O1	x	x	x	-13%	-35
CCOC(=O)c1ccc(N=c2sc(C(=O)OC)cc(=O)n2CCCN2CCOCC2)cc1	u	x	-4%	16µM*	79
O=C(Nc1ccc(Nc2ccccc2)cc1)c1ccco1	u	-26%	u	31%	-64*
CN(Cc1ccc(OC(F)F)cc1)C(=O)c1cccc(S(=O)(=O)N2CCN(Cc3ccccc3)CC2)c1	5.6µM*	u	u	13µM*	-92*
O=C(CCc1ccccn1)NC1CCCc2c1cnn2-c1ccc(F)cc1F (centres undefined)	u	x	x	-24%	u
O=C(N/N=C/c1cccs1)c1cccc(NC(=O)c2ccccc2Cl)c1	-10%	16%	4%[46.1 µM]	33%	-27
O=C(NCCCCO)c1ccc2c3c(cccc13)CC2	u	23%	29%[46.1 µM]	8%	-4
CC(C)NC(=S)N/N=C/c1ccc(N2CCOCC2)cc1	0%	x	x	-26%	-1
Cc1cccc(C)c1NC(=O)CN(C)C(=O)c1ccc(-c2cccc(C(F)(F)F)c2)o1	u	5.6µM*	u	-14%	-32
CCOC(=O)c1csc(NC(=O)c2ccc(OCC)cc2)n1	2.5µM*	u	u	u	-61*
O=S1(=O)C=C(Sc2nc3ccccc3s2)c2ccccc21	5µM*	u	3.7µM*	5µM*	x
COc1ccccc1Oc1ccc(NC(=O)c2ccccc2C)cc1	u	x	x	36%	-5
COc1ccc(Cl)cc1S(=O)(=O)NCc1ccc2c(c1)CCN2C(=O)c1cccc(C)c1	x	u	x	19%	-87*
COc1ccc(-n2nc(C(=O)NCC(=O)NCc3ccc(F)cc3)c3ccccc3c2=O)cc1	-17%	x	u	-21%	-8
CCCCN(C)CCCNC(=O)Cn1ncc2c3ccccc3n(Cc3ccccc3F)c2c1=O	x	20%[46.1 µM]	9%[46.1 µM]	0%	-105*
COc1cc2c(oc(=O)c3cc(C)cc(OC)c32)c2c(C3OC(C)C(O)C(C)(O)C3O)ccc(O)c12 (centres undefined)	u	u	u	0%	-69*
CCOC(=O)C1=C(NC(=S)NC(=O)c2ccccc2)c2ccccc2CC1C(C)C (centres undefined)	u	0.89µM*	0.79µM*	0%	-77*
CCc1nn(CC(=O)NCCCN(Cc2ccccc2)C(C)C)c(=O)c2cc3sccc3n12	u	-16%	u	6%	-63*
Cc1cc(C)cc(NC(=O)COC(=O)COc2ccc(N(C)S(=O)(=O)c3cccs3)cc2)c1	30%	6%	-14%	6%	-10
c1ccc2c(c1)ncn2-c1ncnc2sc3c(c12)CCCC3	-5%	4%	3%	0%	-64*
Fc1ccc2[nH]c3c(N4CCN(C5CCCCC5)CC4)ncnc3c2c1	x	x	1%	x	x
CCC(COC)NCc1cn(-c2ccc(OC)cc2)nc1-c1cccc(F)c1 (centres undefined)	-4%	u	10µM*	u	u

Bioassay records: PubChem BioAssay, National Center for Advancing Translational Sciences (NCATS)
